# Screening data (PubChem BioAssay)
# Rows were chosen to be rich in hits. Some 4.1% of all compounds tested hit in one or more screens of this group.
# beta cell repl – induces beta-cell replication in MIN6 cells. MIN6 cells proliferation, ATPlite luminescence, 48 h; cells starved in 0.2% serum; 100% = growth in 10% serum. proliferation, % at 10 µM. actives 0.29% (n = 330,000). AID 2380;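 active = compounds whose signal lies at least 3.5 SD above the mean of all wells on their plate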;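 note: 0% = DMSO-treated cells in low-serum medium and 100% = 10% serum control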
# p-CIP stab down – p/CIP protein destabilization | decrease of EGFP signal, % at 10 µM | actives 0.01% (n = 290,000) | F442A p/CIP-EGFP cells, EGFP fluorescence, 16 h;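 active = EGFP signal decrease of at least 30% at 10 µM or well 3 SD below plate mean, unless failing retest; inactive = the rest, including hits failing retest or dose response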
# FAS TE block – inhibitors of human fatty acid synthase thioesterase domain; actives 0.67% (n = 360,000); recombinant FAS-TE, OMFH fluorogenic substrate, fluorescence endpoint; P49327; inhibition, % at 15 µM;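 active = compounds whose normalised, plate-corrected inhibition of enzyme fluorescence in the single-dose primary screen is 50% or more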;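 note: 0% = DMSO with enzyme and 100% = substrate without enzyme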
# Target sequence (P49327 whole entry, looked up, the tested form may be a part): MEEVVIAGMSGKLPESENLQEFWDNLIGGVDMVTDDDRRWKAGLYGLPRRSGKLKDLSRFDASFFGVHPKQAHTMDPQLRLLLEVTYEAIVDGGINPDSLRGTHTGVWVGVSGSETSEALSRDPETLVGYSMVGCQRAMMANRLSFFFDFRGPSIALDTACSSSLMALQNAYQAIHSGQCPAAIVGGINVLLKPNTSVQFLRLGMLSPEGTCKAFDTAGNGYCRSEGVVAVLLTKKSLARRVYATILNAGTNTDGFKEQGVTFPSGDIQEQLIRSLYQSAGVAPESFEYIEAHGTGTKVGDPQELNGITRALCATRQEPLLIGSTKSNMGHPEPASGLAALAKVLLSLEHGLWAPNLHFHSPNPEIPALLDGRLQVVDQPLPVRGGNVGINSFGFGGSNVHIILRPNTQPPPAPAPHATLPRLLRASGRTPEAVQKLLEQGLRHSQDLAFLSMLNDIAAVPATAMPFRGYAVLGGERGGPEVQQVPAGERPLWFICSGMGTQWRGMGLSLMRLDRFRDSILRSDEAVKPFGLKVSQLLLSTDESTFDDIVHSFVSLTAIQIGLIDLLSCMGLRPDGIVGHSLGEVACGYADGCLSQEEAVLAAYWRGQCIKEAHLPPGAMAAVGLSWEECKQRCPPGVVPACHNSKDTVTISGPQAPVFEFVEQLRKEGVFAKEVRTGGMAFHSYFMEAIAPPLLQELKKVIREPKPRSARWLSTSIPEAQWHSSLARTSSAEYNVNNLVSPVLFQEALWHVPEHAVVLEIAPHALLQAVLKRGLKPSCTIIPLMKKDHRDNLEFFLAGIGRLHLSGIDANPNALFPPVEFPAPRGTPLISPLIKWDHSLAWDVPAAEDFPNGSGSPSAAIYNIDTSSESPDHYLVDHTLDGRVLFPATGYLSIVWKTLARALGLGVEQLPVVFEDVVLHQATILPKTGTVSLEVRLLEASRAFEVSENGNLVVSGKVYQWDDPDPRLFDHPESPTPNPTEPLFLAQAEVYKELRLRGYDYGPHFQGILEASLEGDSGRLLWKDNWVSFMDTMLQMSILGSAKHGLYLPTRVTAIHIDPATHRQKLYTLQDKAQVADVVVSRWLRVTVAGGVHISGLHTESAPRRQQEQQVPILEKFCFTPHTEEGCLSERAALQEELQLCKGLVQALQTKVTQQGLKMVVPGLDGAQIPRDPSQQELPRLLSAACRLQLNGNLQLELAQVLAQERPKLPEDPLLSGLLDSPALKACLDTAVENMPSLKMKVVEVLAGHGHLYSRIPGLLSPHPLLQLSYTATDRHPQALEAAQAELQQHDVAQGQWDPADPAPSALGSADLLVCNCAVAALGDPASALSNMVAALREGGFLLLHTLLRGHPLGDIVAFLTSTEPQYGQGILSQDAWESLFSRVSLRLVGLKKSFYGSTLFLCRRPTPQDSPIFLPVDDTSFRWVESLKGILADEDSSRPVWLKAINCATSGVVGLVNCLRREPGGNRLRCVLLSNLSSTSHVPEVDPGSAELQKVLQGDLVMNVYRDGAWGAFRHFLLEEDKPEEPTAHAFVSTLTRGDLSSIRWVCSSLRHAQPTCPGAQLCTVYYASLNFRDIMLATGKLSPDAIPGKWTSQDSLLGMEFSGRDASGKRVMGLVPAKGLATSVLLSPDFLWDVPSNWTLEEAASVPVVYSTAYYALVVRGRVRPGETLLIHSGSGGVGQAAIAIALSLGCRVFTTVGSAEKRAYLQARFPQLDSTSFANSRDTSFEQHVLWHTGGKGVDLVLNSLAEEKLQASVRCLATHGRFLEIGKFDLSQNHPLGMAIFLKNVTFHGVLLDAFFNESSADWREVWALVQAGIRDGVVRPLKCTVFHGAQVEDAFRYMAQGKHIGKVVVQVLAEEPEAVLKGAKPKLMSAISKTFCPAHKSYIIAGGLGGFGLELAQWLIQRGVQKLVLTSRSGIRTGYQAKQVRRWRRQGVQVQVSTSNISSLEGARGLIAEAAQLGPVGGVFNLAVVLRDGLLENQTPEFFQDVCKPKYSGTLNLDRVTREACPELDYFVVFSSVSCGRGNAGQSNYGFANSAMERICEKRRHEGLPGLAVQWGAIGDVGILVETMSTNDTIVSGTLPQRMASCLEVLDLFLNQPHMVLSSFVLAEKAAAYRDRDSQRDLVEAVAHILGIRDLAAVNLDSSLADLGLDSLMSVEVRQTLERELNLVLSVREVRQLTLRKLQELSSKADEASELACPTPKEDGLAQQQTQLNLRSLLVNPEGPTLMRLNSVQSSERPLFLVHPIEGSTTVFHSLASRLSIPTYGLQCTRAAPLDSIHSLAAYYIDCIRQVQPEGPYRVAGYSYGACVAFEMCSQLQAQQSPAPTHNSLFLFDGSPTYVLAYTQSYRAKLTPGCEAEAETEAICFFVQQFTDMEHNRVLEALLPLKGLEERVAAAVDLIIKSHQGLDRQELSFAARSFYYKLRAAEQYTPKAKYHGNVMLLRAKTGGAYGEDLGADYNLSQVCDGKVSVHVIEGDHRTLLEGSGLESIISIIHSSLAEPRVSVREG
# NR3A LBD binder – modulates the human NR3A ligand-binding domain; NR3A LBD differential scanning fluorimetry, Tm shift; 0% = protein alone, 100% = glycine-bound protein; Tm shift relative to glycine control, % at 25 µM; actives 2.5% (n = 340,000); AID 1259313;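 active = melting temperature shift of at least 10% of the positive control shift, at one fixed dose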
# MPTP block – permeability transition pore inhibition; isolated mouse mitochondria, Ca2+ swelling absorbance, 30 min; inhibition, % at 10 µM; actives 1.4% (n = 360,000); AID 602449;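 active = inhibition of 50% or more, scaled per plate between neutral and stimulator controls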;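 note: 0% = DMSO wells given calcium and 100% = 1 mM EGTA wells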
# FAS-TE inh conf – confirmation of human fatty acid synthase thioesterase inhibitors. actives 45% (n = 2,300). shares compounds with FAS TE block. inhibition, % at 15 µM. recombinant FAS-TE, OMFH fluorogenic substrate, fluorescence. AID 624325;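 active = compounds inhibiting the enzyme by at least 50% at 15 µM in any one of the replicates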;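 note: 0% = enzyme with DMSO only and 100% = wells lacking enzyme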
# * hit, by the source's call; . = no result given.
SMILES,beta cell repl,p-CIP stab down,FAS TE block,NR3A LBD binder,MPTP block,FAS-TE inh conf
O=C(Cn1cc([N+](=O)[O-])cn1)N1CCc2ccccc2C1,2,-2,56*,-1,0,58*
COc1ccc(C(=O)Nc2c(N)nc(SCC(=O)NCC3CCCO3)[nH]c2=O)cc1 (stereo not given),1,12,-4,0,0,.
Cc1cccc(NC(=O)c2nc[nH]c2C(=O)NCCN(CCNC(=O)c2[nH]cnc2C(=O)Nc2cccc(C)c2)CCNC(=O)c2[nH]cnc2C(=O)Nc2cccc(C)c2)c1,-5,.,84*,14*,0,1
Cc1nnc(SCC(=O)Nc2ccccc2)c2ccccc12,0,-6,-3,-4,0,.
CCCCCCCCN1C(=O)[C@H](CC(=O)NCc2cccc3ccccc23)C[C@@]2(C(=O)OCC)CCC=C12,.,.,.,.,-1,.
CCc1ccc(S(=O)(=O)ON2C(=O)c3ccccc3C2=O)cc1,-1,-9,81*,16*,1,72*
COc1ccc(CN(C)C(=O)c2cccc(S(=O)(=O)N3CCc4ccccc43)c2)c(OC)c1,-3,.,26,2,1,.
COc1ccc(NC(=O)C2(C)Cc3c(-c4ccc(NC(C)=O)cc4)ccnc3O2)cc1OC (stereo not given),.,.,-3,.,0,.
CCOc1ccc(Br)cc1CC(=O)O,-1,.,-6,-7,-1,.
CC(C)(C)OC(=O)NCc1ccc(CNC(=O)c2[nH]cnc2C(=O)NC2CCN(C(=O)OC(C)(C)C)CC2)cc1,-5,.,54*,-8,0,40
CN(C)CCNc1nc2sc3c(c2c(=O)n1CCc1ccccc1)CCCCC3,-4,-21,60*,0,-2,56*
CCCCN1C(=O)C(CC(=O)NCC2CCCCC2)CC(C(=O)N2CCCCCC2)=C1C (stereo not given),.,.,2,.,0,.
COc1cc2c(C)nc3onc(-c4ccccc4)c3c2cc1OC,3,-6,70*,-3,2,45*
Cc1cccc(C(=O)Nc2ccc3ccccc3c2)c1,-1,-2,22,9,1,.
COc1ccc(-c2csc(NC(=O)COc3ccc(N(C)S(=O)(=O)c4ccc(C)cc4)cc3)n2)cc1,0,2,53*,2,4,15
CCc1nc2ccc(C(=O)Nc3cccc(OCC(=O)N(C)C)c3)cn2c1N(C=O)Cc1ccc(OC)cc1,.,.,-4,.,1,.
CCOC(=O)c1cc2c(=O)n3ccccc3nc2n(CC2CCCO2)c1=NC(=O)/C=C/c1ccccc1 (stereo not given),-2,-9,80*,-2,0,83*
CN(C(=O)c1ccc(NC(=O)Cc2ccc(NC(=O)C3CCCN(C(=O)C4CCC4)C3)cc2)cc1)C1CCCC1 (stereo not given),.,.,-4,1,-1,.
COc1ccc(OC)c(NC(=O)C2(C)CCN2Cc2ccsc2)c1 (stereo not given),.,.,14,.,0,.
C=C(C)CSc1ncc(-c2cccc(C(F)(F)F)c2)cn1,-1,10,58*,1,7,36*
O=C(NN=C1CCCC1)c1[nH]c2ccc(Br)cc2c1-c1ccccc1,-6,-4,.,-15,.,.
O=C(Nc1ccc(C(=O)O)cc1)/C(=C\c1ccc([N+](=O)[O-])cc1)NC(=O)c1ccc(Br)cc1,-1,3,82*,-4,-1,91*
Cc1ccc(S(=O)(=O)N(C(=O)c2ccncc2)c2ccc(OC(=O)c3ccncc3)c3ccccc23)cc1,-5,-2,57*,4,1,5
Cc1nc(-c2c(C(F)(F)F)noc2-c2ccc(O)cc2O)cs1,-1,-4,0,2,0,.
COc1cccc(/C=N/Nc2nnc3c(n2)[nH]c2ccccc23)c1OC,-2,2,-5,-2,1,.
COC(=O)[C@H](Cc1ccccc1)NC(=O)C1CCN(C(=O)[C@H](C)NS(=O)(=O)c2ccc(C)cc2)CC1,-2,4,-5,0,-2,.
